Source: PubChem BioAssay (NCATS)
Results filed as inconclusive are left out. The list shows a part of the results. A call without a number means that no potency is given here. Calls of active or inactive are those of the source. Unless noted, calls come from the whole dose curve; as a rule, active = well fitted curve in the direction sought with a large enough effect; inconclusive = small, poorly fitted or top-dose-only effect, or another doubt; inactive = no such curve, though single readings can be large; an effect the other way counts as inactive or inconclusive.

Key:
[1] = qHTS for differential inhibitors of proliferation of Plasmodium falciparum line D10 (AID 1877);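 note: parasites grown with compound for 72 h before DNA staining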; note: potency is the fitted concentration of half-maximal effect
[2] = qHTS for differential inhibitors of proliferation of Plasmodium falciparum line Dd2 (AID 1882); settings: Potency: Plasmodium falciparum Dd2 proliferation inhibition; note: nearly all actives have a fitted effect of over 65% in size; note: potency is the fitted concentration of half-maximal effect
Summary of the method: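 Dd2-infected erythrocytes (0.3% parasitemia, 2.5% hematocrit final) incubated with compound 72 h at 37 C, 5% CO2; lysed with saponin/Triton buffer containing SYBR Green I, incubated overnight in the dark, then read by fluorescence (485/535 nm). Normalized to 0.29 uM artemisinin and DMSO.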

[3] = qHTS for differential inhibitors of proliferation of Plasmodium falciparum line W2 (AID 1883); settings: Potency: Plasmodium falciparum W2 proliferation inhibition;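 note: parasites grown with compound for 72 h before lysis and staining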; note: potency is the fitted concentration of half-maximal effect
[4] = qHTS for differential inhibitors of proliferation of Plasmodium falciparum line HB3 (AID 1886); settings: Potency: Plasmodium falciparum HB3 proliferation inhibition;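 note: parasites grown with compound for 72 h before SYBR Green readout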; note: potency is the fitted concentration of half-maximal effect
[5] = qHTS Assay for Modulators of Human Peripheral Myelin Protein 22 (PMP22) Expression/Activity (AID 1967; active = well fitted curve in the direction sought with a large enough effect in the signal ratio; the % refers to the signal ratio)
Summary of the method: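 MSC80 mouse Schwann cells stably carrying Pmp22 promoter–green click beetle luciferase plus EF-alpha–red luciferase control were dosed for 24h at 37 °C. Dual-colour luminescence was filter-overlap corrected; %Activity came from green/red ratio versus untreated cells.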

[6] = target: Ferritin light chain (Equus caballus) (UniProt P02791); test: qHTS Validation Assay for Identification of Novel General Anesthetics (AID 2323); note: series mostly up to about 77 µM
Summary of the method: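 Competitive displacement of profluorescent 1-aminoanthracene (1-AMA, 50% saturated solution in PBS) from 10 uM horse-spleen apoferritin. Compounds incubated 10 min at room temperature; fluorescence read at 380 nm excitation/535 nm emission, normalized to free 1-AMA and complex, fitted with four-parameter Hill equation.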

[7] = target: ATP-dependent DNA helicase Q1 (Homo sapiens) (UniProt P46063); test: qHTS Validation Assay for Inhibitors of RecQ-Like Dna Helicase 1 (RECQ1) (AID 2353)
Summary of the method: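 50 nM RECQ1T1 preincubated 15 min with compound in Tris pH 8.0 buffer with MgCl2, DTT, Tween-20 and 2.5 ug/ml poly(dI-dC); started with 200 nM TAMRA/BHQ-2 forked duplex and 2 mM ATP. Unwinding read as fluorescence (525/598 nm), two reads 2 h apart.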

[8] = target: RecQ-like DNA helicase BLM (Homo sapiens) (UniProt P54132); test: qHTS Validation Assay for Inhibitors of Bloom's syndrome helicase (BLM) (AID 2364)
Summary of the method: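 Forked 20-bp duplex substrate (200 nM, TAMRA/BHQ-2) plus 2 mM ATP added after 15 min compound preincubation with 50 nM enzyme, pH 8.0, poly(dI-dC) 2.5 ug/ml. Strand separation followed by fluorescence (525/598 nm) over 2 h, normalized to enzyme-free and DMSO controls.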

[9] = target: Endonuclease 4 (Escherichia coli (strain K12)) (UniProt P0A6C1); test: Counterscreen for APE1 Inhibitors: qHTS Assay for Inhibitors of Endonuclease IV (AID 2565)
Summary of the method: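 qHTS concentration-response format; LOPAC1280 tested under APE1-screen conditions. 2 nM enzyme, 15 min compound preincubation at RT, then 50 nM TAMRA/BHQ-2 abasic substrate; kinetic fluorescence read, three reads at 60 s intervals.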

Sequence of ATP-dependent DNA helicase Q1 (Homo sapiens) (P46063 whole entry, looked up): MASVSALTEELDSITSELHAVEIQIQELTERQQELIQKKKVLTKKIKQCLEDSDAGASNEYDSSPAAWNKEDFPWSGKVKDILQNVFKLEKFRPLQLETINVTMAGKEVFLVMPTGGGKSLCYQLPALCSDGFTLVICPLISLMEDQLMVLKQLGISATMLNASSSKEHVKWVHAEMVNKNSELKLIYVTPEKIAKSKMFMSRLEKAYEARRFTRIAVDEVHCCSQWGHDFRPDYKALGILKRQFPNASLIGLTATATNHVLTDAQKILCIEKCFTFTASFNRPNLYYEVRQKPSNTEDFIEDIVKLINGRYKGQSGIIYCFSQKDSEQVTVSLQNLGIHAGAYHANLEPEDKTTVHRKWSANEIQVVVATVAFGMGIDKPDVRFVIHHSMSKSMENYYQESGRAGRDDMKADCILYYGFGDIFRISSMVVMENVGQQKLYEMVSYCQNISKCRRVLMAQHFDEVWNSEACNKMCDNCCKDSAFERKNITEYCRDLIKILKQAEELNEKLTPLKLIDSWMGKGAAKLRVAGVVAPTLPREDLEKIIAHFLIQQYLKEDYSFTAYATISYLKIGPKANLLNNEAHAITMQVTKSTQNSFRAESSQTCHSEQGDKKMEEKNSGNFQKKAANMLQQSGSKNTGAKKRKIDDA
Sequence of RecQ-like DNA helicase BLM (Homo sapiens) (P54132 whole entry, looked up): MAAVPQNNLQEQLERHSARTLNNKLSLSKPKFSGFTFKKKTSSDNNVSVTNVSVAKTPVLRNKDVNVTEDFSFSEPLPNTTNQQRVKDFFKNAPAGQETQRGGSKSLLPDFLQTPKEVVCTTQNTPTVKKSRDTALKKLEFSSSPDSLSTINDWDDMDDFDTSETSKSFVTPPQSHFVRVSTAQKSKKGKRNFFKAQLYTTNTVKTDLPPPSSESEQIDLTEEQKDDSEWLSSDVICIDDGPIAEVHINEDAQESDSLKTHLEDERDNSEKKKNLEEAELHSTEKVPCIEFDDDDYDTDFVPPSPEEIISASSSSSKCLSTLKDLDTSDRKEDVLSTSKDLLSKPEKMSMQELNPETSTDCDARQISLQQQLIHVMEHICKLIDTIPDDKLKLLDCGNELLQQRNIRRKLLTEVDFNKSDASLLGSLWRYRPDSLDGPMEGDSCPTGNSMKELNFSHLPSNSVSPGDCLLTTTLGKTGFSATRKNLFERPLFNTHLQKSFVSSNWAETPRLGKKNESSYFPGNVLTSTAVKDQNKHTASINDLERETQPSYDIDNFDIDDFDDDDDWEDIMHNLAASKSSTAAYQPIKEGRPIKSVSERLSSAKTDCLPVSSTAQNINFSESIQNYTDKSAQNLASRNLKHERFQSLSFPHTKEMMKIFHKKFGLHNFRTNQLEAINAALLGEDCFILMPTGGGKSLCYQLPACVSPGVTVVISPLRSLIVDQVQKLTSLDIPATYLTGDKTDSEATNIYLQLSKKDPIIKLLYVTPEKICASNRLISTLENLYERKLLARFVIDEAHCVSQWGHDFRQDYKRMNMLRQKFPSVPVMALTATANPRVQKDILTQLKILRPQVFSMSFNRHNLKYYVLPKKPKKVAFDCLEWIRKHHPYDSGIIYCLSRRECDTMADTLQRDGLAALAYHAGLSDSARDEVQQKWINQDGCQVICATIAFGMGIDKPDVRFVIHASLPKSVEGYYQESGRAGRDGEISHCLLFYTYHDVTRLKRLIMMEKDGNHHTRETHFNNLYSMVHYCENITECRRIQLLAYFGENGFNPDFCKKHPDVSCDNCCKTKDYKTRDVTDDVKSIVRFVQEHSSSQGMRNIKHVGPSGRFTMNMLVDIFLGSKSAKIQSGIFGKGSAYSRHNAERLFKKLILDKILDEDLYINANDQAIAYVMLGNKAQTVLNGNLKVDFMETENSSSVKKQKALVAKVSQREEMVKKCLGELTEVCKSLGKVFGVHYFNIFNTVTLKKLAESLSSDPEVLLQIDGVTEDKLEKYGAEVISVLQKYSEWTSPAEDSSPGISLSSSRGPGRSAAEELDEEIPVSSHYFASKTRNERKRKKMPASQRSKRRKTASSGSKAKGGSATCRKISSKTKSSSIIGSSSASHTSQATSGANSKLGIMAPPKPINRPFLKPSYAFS
Sequence of Ferritin light chain (Equus caballus) (P02791 2-175 limits assumed): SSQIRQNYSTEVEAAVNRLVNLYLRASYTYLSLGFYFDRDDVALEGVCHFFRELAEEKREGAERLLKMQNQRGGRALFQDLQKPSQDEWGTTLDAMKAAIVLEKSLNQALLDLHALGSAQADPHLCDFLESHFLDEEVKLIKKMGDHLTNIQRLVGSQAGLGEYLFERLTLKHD

Structure (SMILES)	Potency [1]	Potency [2]	Potency [3]	Potency [4]	outcome [5]	outcome [6]	Potency [7]	Potency [8]	outcome [9]
C[N+](C)(C)CCOC(=O)CBr	inactive	inactive	inactive	inactive	inactive	inactive	inactive	inactive	–
NC(C(=O)O)c1cc(=O)[nH]o1 (stereo not given)	inactive	inactive	inactive	inactive	inactive	inactive	–	inactive	–
C#CCN[C@H](C)Cc1ccccc1	inactive	inactive	inactive	inactive	inactive	inactive	–	inactive	–
CC(Cc1ccc(OCC(=O)O)cc1)NCC(O)c1cccc(Cl)c1 (stereo not given)	inactive	inactive	inactive	inactive	inactive	inactive	–	–	–
O=C(O)c1cc[c]([Hg][Cl])cc1	1.12 µM (active)	11.2 µM (active)	1.41 µM (active)	5.01 µM (active)	–	inactive	–	–	–
CCCN(CCC)C1CCc2cccc(O)c2C1 (stereo not given)	inactive	inactive	inactive	inactive	inactive	inactive	–	–	–
CCCCCCC(C)(C)c1ccc([C@@H]2C[C@H](O)CC[C@H]2CCCO)c(O)c1	7.94 µM (active)	4.47 µM (active)	2.24 µM (active)	2.82 µM (active)	–	–	–	–	–
CO[C@H]1CC=C2CCN3CCC4=C(CC(=O)OC4)[C@]23C1	inactive	inactive	inactive	inactive	inactive	inactive	–	–	–
N[C@@H](Cn1oc(=O)[nH]c1=O)C(=O)O	inactive	inactive	inactive	inactive	inactive	inactive	inactive	–	–
CC(C)(C)c1cc(C=C(C#N)C#N)cc(C(C)(C)C)c1O	1.12 µM (active)	0.891 µM (active)	0.355 µM (active)	1 µM (active)	–	–	–	–	–
O=P(O)(O)C(Cl)(Cl)P(=O)(O)O	inactive	inactive	inactive	inactive	inactive	inactive	inactive	inactive	–
C[C@@H]1O[C@H](C[N+](C)(C)C)CS1	inactive	inactive	inactive	inactive	inactive	inactive	inactive	inactive	–
CP(=O)(O)C1=CCNCC1	inactive	inactive	inactive	inactive	–	inactive	–	–	–
CCS(=O)(=O)Nc1cccc(C(=C2CCCCC2)c2cnc[nH]2)c1	14.1 µM (active)	10 µM (active)	8.91 µM (active)	12.6 µM (active)	–	–	–	–	–
CCN(CC)c1ncnc2c1ncn2[C@@H]1O[C@H](COP(=O)(O)OP(=O)(O)C(Br)(Br)P(=O)(O)O)[C@@H](O)[C@H]1O	inactive	inactive	inactive	inactive	inactive	inactive	inactive	–	–
CC(=O)c1c(O)c(C)c(O)c(Cc2c(O)c3c(c(C(=O)/C=C/c4ccccc4)c2O)OC(C)(C)C=C3)c1O	10 µM (active)	7.94 µM (active)	3.55 µM (active)	5.62 µM (active)	–	–	–	–	–
NNC(=O)c1ccc(O)cc1	inactive	inactive	inactive	inactive	–	inactive	–	–	–
Cc1o[nH]c(=O)c1CC(N)C(=O)O (stereo not given)	inactive	inactive	inactive	inactive	inactive	inactive	inactive	–	–
Cc1[nH]c2ccc(O)cc2c1CCN	inactive	inactive	inactive	inactive	inactive	inactive	inactive	–	–
NNC(N)=O	inactive	inactive	inactive	inactive	inactive	inactive	–	inactive	–
O=C1C=CC(=O)C=C1	inactive	inactive	inactive	inactive	inactive	inactive	–	–	–
OC1CCCCC1N1CCC(c2ccccc2)CC1 (stereo not given)	inactive	inactive	10 µM (active)	inactive	inactive	inactive	inactive	–	–
CC(C)CC(NP(=O)(O)O[C@@H]1O[C@@H](C)[C@H](O)[C@@H](O)[C@H]1O)C(=O)NC(Cc1c[nH]c2ccccc12)C(=O)O (stereo not given in full)	inactive	inactive	inactive	inactive	inactive	inactive	inactive	inactive	–
N[C@@]1(C(=O)O)CC[C@@H](C(=O)O)C1	inactive	inactive	inactive	inactive	inactive	inactive	–	–	–
C[C@H](Cc1ccc2c(c1)OC(C(=O)O)(C(=O)O)O2)NC[C@H](O)c1cccc(Cl)c1	inactive	inactive	inactive	inactive	inactive	inactive	inactive	inactive	–
c1ccc2cc(CC3=NCCN3)ccc2c1	inactive	inactive	12.6 µM (active)	inactive	inactive	inactive	–	inactive	–
CC(=O)NBr	inactive	inactive	inactive	inactive	inactive	inactive	inactive	inactive	inactive
C/C(O)=C(\C#N)C(=O)Nc1cc(Br)ccc1Br	inactive	inactive	inactive	inactive	inactive	inactive	inactive	–	–
